Results published in PubChem BioAssay.
Values without a mark were called inactive. Calls of active or inactive are those of the source. Cut-off read from the data, not from the text of the source, unless noted: active = inhibition above about 44%; inactive = the rest.

Key:
[1] = StAR promoter reporter inhibitors, counter-screen for LRH-1 inverse agonist project, cell-based, luminescence, high throughput (AID 651611; in the data active = inhibition above about 28%); settings: StAR promoter luciferase reporter counterscreen, at 3.6 µM, hits give high values
[2] = target: Nuclear receptor subfamily 5 group A member 2 (Homo sapiens) (UniProt O00482); experiment: NR5A2 activity suppression in reporter cells – cell-based, luminescence, confirmation (AID 651613; in the data active = inhibition above about 42%;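 note: HEK293T cells co-transfected with LRH-1 and StAR promoter luciferase reporter; 0% = vehicle wells and 100% = parental cells lacking receptor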); settings: cell-based LRH-1 luciferase reporter, inverse agonism; at 3.6 µM; hits give high values
Nuclear receptor subfamily 5 group A member 2 (Homo sapiens), sequence (O00482 whole entry, looked up): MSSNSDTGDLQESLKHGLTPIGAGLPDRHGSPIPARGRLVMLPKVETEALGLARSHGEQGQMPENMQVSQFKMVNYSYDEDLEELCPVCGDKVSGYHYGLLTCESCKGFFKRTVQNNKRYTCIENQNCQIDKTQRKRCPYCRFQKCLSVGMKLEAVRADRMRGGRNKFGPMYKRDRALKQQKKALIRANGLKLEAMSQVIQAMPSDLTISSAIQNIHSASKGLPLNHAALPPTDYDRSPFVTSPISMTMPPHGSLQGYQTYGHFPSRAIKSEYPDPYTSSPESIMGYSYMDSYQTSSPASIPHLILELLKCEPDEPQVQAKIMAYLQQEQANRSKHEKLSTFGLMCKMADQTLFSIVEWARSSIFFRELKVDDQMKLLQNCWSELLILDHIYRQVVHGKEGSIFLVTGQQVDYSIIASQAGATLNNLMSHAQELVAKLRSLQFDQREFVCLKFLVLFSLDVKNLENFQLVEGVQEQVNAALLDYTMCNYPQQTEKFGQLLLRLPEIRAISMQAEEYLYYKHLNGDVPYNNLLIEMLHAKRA

[3] = target: Steroidogenic factor 1 (Homo sapiens) (UniProt Q13285); experiment: inverse agonism at SF1 nuclear receptor – cell-based, luminescence, high throughput, counter-screen for LRH-1 inverse agonist project (AID 651614); settings: cell-based SF1 luciferase reporter, at 3.6 µM, hits give high values;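 note: cells cotransfected with StAR promoter reporter and SF1 expression vector; 0% = vehicle on cells with receptor and 100% = vehicle on cells lacking receptor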
Steroidogenic factor 1 (Homo sapiens), sequence (Q13285 whole entry, looked up, the tested form may be a part): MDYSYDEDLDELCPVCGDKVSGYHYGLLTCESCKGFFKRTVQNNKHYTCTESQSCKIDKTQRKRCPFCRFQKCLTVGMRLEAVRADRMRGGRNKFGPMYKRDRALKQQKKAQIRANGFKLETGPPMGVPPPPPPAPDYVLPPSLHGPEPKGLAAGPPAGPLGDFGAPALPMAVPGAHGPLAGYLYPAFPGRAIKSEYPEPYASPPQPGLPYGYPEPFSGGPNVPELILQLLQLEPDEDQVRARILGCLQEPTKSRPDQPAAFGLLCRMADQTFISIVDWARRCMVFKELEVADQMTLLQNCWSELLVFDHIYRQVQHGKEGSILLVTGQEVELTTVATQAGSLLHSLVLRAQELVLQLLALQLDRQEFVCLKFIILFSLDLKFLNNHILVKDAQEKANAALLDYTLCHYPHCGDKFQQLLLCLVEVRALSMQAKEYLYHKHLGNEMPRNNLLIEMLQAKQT

[4] = compounds suppressing VP16-driven luciferase signal – cell-based, luminescence, high throughput, counter-screen for LRH-1 inverse agonist project (AID 651615; in the data active = inhibition above about 33%); settings: Gal4-VP16 luciferase reporter cells, at 3.6 µM, hits give high values

Compound | inhibition [1] | inhibition [2] | inhibition [3] | inhibition [4]
O=C(Nc1cccc(NC(=O)c2ccc([N+](=O)[O-])o2)c1)c1ccco1 | 23.5% | 69% (active) | 70.5% (active) | -8.09%
CC1CCC2(CC1)NC(=O)N(CC(=O)Nc1ccc3c(c1)CCC3)C2=O (stereo unspecified) | 39.1% (active) | 49.1% (active) | 48.9% (active) | 12.8%
NNC(=O)C(Cc1ccc(O)cc1)N1Cc2ccccc2C1=O (stereo unspecified) | -1.94% | 20.6% | 29.4% | 1.55%
CCOc1ccc(NC(=O)CN2CCN(C3c4ccccc4-c4ccccc43)CC2)cc1 | 9.85% | 66.5% (active) | 60.1% (active) | -0.77%
O=C(NNc1ccccc1)C(=O)NNS(=O)(=O)c1ccc([N+](=O)[O-])cc1 | 1.65% | 12.9% | 27.1% | 20.1%
Cc1cc2oc(C(=O)NCc3ccncc3)c(C)c2cc1C | -3.56% | 36.2% | 39.6% | 3.82%
COc1c(/C=N/NC(N)=S)c(C)nn1-c1ccccc1 | 1.43% | 39.5% | 27.9% | -8.71%
COc1ccc(-n2c(SCC(=O)NCc3ccco3)nc3sc4c(c3c2=O)CCN(C)C4)cc1 | -6.62% | -2.89% | 11% | -5.24%
CC(=O)Nc1ccc(NC(=O)COC(=O)Cc2c[nH]c3ccccc23)cc1 | 18.8% | 67.4% (active) | 53.8% (active) | -15.3%
O=c1c2ccccc2ncn1Cc1ccco1 | 1.6% | 10.5% | 18.4% | 0.81%
CN1C(=O)NC(c2ccccc2[N+](=O)[O-])C2=C1CC(C)(C)CC2=O (stereo unspecified) | 3.55% | 19% | -6.97% | 0.8%
CC(=O)N1CCc2c(sc(NC(=O)Cc3ccc(F)cc3)c2C#N)C1 | 21.4% | 65.3% (active) | 57.6% (active) | -35.5%
COc1ccccc1NC(=O)CN1CCN(CC(=O)Nc2ccc(S(N)(=O)=O)cc2)CC1 | 19.1% | 49.8% (active) | 47.7% (active) | -15.6%
COc1ccc(NC(=O)Cn2c(C)cc(=O)c3ccccc32)cc1 | 0.15% | 64.9% (active) | 53.2% (active) | 35.1% (active)
COc1ccc(C2=Nn3c(nnc3-c3ccccc3F)SC2)cc1OC1CCOC1 (stereo unspecified) | 56.2% (active) | 75% (active) | 78.2% (active) | -40.3%
CC(=NNC(=S)N1CCN(c2ccccn2)CC1)c1nccs1 | 82.9% (active) | 91.2% (active) | 79.4% (active) | 44.3% (active)
CC1=C(n2nnc([N+](=O)[O-])n2)C(c2cccnc2)C(C#N)=C(N)O1 (stereo unspecified) | 6.01% | 17.6% | 21.5% | -0.44%
COc1cc2c(OC(C)=O)c3c(c(-c4ccc5c(c4)OCO5)c2cc1OC)C(=O)OC3 | 55.8% (active) | 35.4% | 36.2% | 34.7% (active)
O=C(COc1ccc2c(-c3ccccc3)cc(=O)oc2c1)NCCCn1ccnc1 | 9.33% | 36.4% | 39% | -19.5%
COC(=O)c1c(NC(=O)c2ccco2)sc2c1CCN(C(C)=O)C2 | 20% | 54.4% (active) | 44.7% (active) | -41%
CCN(CC)S(=O)(=O)c1ccc(N2CCOCC2)c(NC(=O)c2[nH]c(C)c(C(C)=O)c2C)c1 | 61.6% (active) | 51.5% (active) | 25.8% | -200%
C/C(=N\NC(N)=S)c1ccc(-n2ccnc2)cc1 | 10.1% | 60.5% (active) | 53.4% (active) | -13.1%
COc1ccc(S(=O)(=O)N2CCCN(CC(=O)Nc3ccc(OC)c(Cl)c3)CC2)cc1 | 17.7% | 65.8% (active) | 57.7% (active) | -5.36%
Cc1ccc(CC(=O)Nc2ccncc2)cc1 | 7.72% | 64.3% (active) | 64.9% (active) | 40.5% (active)
CC(=O)c1ccc(-c2cnc3c(NC=O)cc(-c4ccc(S(C)(=O)=O)cc4)cn23)cc1 | 31.7% (active) | 74.8% (active) | 70.3% (active) | -0.51%

Compound | inhibition [1] | inhibition [2] | inhibition [3] | inhibition [4]
CC(C)N1CCc2c(sc(NC(=O)c3ccc([N+](=O)[O-])o3)c2C(N)=O)C1 | 37.6% (active) | 55.4% (active) | 56.4% (active) | -8.36%
O=C(Cn1ncc2c([nH]c3ccccc32)c1=O)Nc1ccc(CN2CCCCC2)cc1 | 5.26% | 60.9% (active) | 62.4% (active) | -4.27%
CC(=O)Nc1ccc(NC(=O)COC(=O)c2cc(S(=O)(=O)N3CCCC3)ccc2O)cc1 | 21% | 58.9% (active) | 61.4% (active) | -14.8%
CC(=O)Nc1ccc(NC(=O)CSc2nc(N)c(NC(=O)c3ccco3)c(=O)[nH]2)cc1 | 13.1% | 51.4% (active) | 48.4% (active) | -7.2%
OC[C@@H]1CN(Cc2ccc(-c3ccccc3)cc2)C[C@H](n2cnc3c(NC4CCC4)ncnc32)O1 | 16.5% | 53.4% (active) | 60.2% (active) | 56% (active)
CCCc1cc(=O)oc2c(C)c(OCC(=O)NC3CC(C)(C)NC(C)(C)C3)ccc12 | 6.86% | 53% (active) | 59% (active) | 9.82%
COc1ccc(NS(=O)(=O)c2cccc(NC(=O)c3ccc(Cl)nc3)c2)cc1 | 37.9% (active) | 63.3% (active) | 66% (active) | 55.4% (active)
CS(=O)(=O)N1CCN(c2ccccc2NC(=O)c2cc3ccccc3o2)CC1 | 26.4% | 47.5% (active) | 33.7% | -6.66%
O=[N+]([O-])c1ccc(COc2cccc(CNc3ccc(Br)cc3)c2)cc1 | 3.67% | 48.8% (active) | 37.4% | -6.59%
N#CCSc1ccccc1NC(=O)CN1C(=O)C2CC=CCC2C1=O (stereo unspecified) | 10.9% | 58.1% (active) | 60.2% (active) | -7.26%
CC(C)(C)C(=O)N1CCN(c2ccc(NC(=O)c3ccc([N+](=O)[O-])o3)cc2)CC1 | 11.1% | 59.7% (active) | 68.6% (active) | -12.6%
COc1ccc(NC(=O)COc2ccc(N(C)S(=O)(=O)c3ccc(Cl)cc3)cc2)cc1OC | 18.5% | 67.1% (active) | 51.7% (active) | 51.1% (active)
CCCOc1ccc(N)cc1N | 11.1% | 21.4% | 27% | -3.38%
O=[N+]([O-])c1ccc(N2CCCC2)nc1N1CCCC1 | 11.1% | 59.7% (active) | 56.1% (active) | -3.67%
NC(=S)Nc1ccc(Oc2ccc(NC(N)=S)cc2)cc1 | 5.35% | 31.2% | 40% | -6.09%
CC(=O)N1CCc2c(sc(NC(=O)Cc3ccccc3)c2C#N)C1 | 18.4% | 64% (active) | 57.4% (active) | -30.8%
COc1cccc(C2c3cc4c(cc3OC(NNC(N)=O)C2C)OCO4)c1O (stereo unspecified) | 24.7% | 59% (active) | 60.1% (active) | 26.5%
CC(=O)CSc1nc(N)c(C#N)c(-c2cccs2)c1C#N | 31.5% (active) | 57.7% (active) | 62.7% (active) | 35% (active)
Cc1cc(-n2c(C)cc(C(=O)CSc3ncnc4ccccc34)c2C)no1 | 8.06% | 67.2% (active) | 61.3% (active) | 36.9% (active)
O=C(c1ccoc1)N1CCN(c2cc(-c3ccco3)nc3cc(-c4ccccc4)nn23)CC1 | 46.1% (active) | 50.1% (active) | 48% (active) | 19.7%
Cc1ccc(NC(=O)Cc2nnc(SCC(=O)Nc3ccc(N4CCOCC4)cc3)n2C)cc1 | 6.95% | 59.7% (active) | 51.9% (active) | 12%
Cc1cc(OCC(=O)Nc2ccc(OCc3ccccc3)cc2)nc(C(C)C)n1 | -0.66% | 48% (active) | 32.4% | 15.2%
COc1cc(C(=O)Nc2ccccc2N2CCN(S(C)(=O)=O)CC2)cc(OC)c1OC | 9.79% | 44.5% (active) | 34% | -2.73%
CCCNC(=O)c1sc2c(c1C(=O)Nc1ccccn1)CCCC2 | -1.58% | 47.1% (active) | 42.7% (active) | 14.3%
